The source of these data is PubChem BioAssay.

A short description of test [1]: optical density shifts of acrAB sulA E. coli – strain DRC41, OD650, 48 h, E. coli filamentation inducer project, primary screen (AID 1152).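 Further: E. coli MC1000 strain DRC41 lacking acrAB efflux pump and sulA.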 Particulars: higher = more signal, called active from +8 up or from −8 down.
Test [2] can be described thus: probe aLefty1 binding on compound microarray – biochemical, small-molecule microarray, 635/667 nm fluorescence, primary screen (AID 1153).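 Further: score merges spot fluorescence with signal-to-noise ratio from the scanned slide images.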 Particulars: higher = more signal.
Test [3] can be described thus: plasmodial surface anion channel blockers, osmotic lysis – cell-based, P. falciparum Indochina, OD700, 1 h, primary screen (AID 1154). Conditions: P. falciparum Indochina infected RBC osmotic lysis, higher = more signal, called active from +8 up or from −8 down.
Test [4] can be described thus: plasmodial surface anion channel blockers, osmotic lysis – cell-based, P. falciparum Indochina, OD700, 2 h, primary screen (AID 1155).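 Further: lysis reports solute entry through the parasite surface anion channel PSAC.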 Conditions: P. falciparum Indochina infected erythrocytes, higher = more signal, called active from +8 up or from −8 down.
Test [5] in a line: changes in parasitized red cell lysis, either direction – P. falciparum Indochina, OD700, 3 h, PSAC antagonist project, primary screen (AID 1156). Particulars: P. falciparum-infected erythrocytes, osmotic lysis, higher = more signal, called active from +8 up or from −8 down.
Test [6] is described as follows: plasmodial surface anion channel blockers, osmotic lysis – cell-based, P. falciparum Indochina, OD700, 18 h, primary screen (AID 1157). Particulars: P. falciparum Indochina infected erythrocytes, osmotic lysis OD700, 18 h; higher = more signal, called active from +8 up or from −8 down.
A short description of test [7]: S6 kinase pathway phospho-S6 level changes – cell-based, A549, cytoblot, luminescence, serum-stimulated, primary screen (AID 1158).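 Further: serum-stimulated A549 lung adenocarcinoma cells; signal is phosphorylated S6 detected by cytoblot immunostaining with HRP secondary.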 Particulars: 5 h, higher = more signal.
Test [8] addresses NADPH oxidase 2 (Homo sapiens) (UniProt P04839). Description: compounds shifting NOX2 Amplex Red fluorescence – cell-based, HEK293-NOX2, PMA-stimulated, NOX inhibitor project, primary screen (AID 1159). Further: test concentration not given here. Conditions: 45 min, higher = more signal, called active from +8 up or from −8 down.
Test [9] deals with NADPH oxidase 4 (Homo sapiens) (UniProt Q9NPH5). Description: compounds shifting NOX4 Amplex Red fluorescence – cell-based, HEK293-NOX4, tetracycline-induced, NOX inhibitor project, primary screen (AID 1160). Particulars: HEK293-NOX4, Amplex Red H2O2 fluorescence, 45 min; higher = more signal, called active from +8 up or from −8 down.
NADPH oxidase 4 (Homo sapiens), sequence (Q9NPH5 whole entry, looked up): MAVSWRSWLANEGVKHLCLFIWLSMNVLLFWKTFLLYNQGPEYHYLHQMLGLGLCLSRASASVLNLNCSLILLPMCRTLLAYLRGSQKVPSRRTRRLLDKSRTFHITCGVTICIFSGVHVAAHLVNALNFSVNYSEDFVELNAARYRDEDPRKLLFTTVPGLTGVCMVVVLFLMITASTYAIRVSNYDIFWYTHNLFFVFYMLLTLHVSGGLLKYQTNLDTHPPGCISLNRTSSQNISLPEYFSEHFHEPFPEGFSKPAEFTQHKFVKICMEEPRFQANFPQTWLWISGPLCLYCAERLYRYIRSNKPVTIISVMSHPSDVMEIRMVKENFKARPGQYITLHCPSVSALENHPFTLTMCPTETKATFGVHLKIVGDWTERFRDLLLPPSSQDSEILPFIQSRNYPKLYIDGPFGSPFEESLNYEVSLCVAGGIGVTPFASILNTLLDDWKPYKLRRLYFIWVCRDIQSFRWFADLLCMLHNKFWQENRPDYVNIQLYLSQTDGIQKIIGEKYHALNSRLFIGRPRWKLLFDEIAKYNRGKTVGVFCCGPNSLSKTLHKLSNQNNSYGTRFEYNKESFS
For test [10], the target named is NADPH oxidase 5 (Homo sapiens) (UniProt Q96PH1). Description: compounds shifting NOX5 Amplex Red fluorescence – cell-based, HEK293-NOX5, NOX inhibitor project, primary screen (AID 1161). Particulars: HEK293-NOX5, ionomycin, 45 min, higher = more signal.
NADPH oxidase 5 (Homo sapiens), sequence (Q96PH1 whole entry, looked up): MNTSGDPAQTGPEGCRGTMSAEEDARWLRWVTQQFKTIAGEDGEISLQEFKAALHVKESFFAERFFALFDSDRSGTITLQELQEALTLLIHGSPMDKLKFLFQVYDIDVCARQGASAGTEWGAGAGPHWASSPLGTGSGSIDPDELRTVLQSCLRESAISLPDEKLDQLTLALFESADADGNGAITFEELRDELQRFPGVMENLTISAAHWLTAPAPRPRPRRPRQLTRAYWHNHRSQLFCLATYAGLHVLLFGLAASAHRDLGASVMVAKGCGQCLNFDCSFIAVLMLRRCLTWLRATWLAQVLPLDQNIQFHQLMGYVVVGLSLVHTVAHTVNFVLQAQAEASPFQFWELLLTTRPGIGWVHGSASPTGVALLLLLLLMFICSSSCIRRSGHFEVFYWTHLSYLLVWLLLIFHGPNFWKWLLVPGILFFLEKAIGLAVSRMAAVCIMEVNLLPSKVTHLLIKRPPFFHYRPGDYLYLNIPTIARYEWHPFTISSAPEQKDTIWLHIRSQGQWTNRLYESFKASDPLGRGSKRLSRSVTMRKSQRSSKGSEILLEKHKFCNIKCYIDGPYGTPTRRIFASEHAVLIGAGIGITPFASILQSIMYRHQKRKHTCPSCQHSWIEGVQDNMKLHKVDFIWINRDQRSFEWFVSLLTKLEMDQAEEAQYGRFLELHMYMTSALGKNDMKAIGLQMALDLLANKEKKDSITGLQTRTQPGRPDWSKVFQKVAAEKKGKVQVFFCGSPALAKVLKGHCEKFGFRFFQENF
The nature of test [11]: compound effects on lung adenocarcinoma cell viability – A549, calcein-AM fluorescence, 48 h, basal, profiling panel (AID 1162). Further: test concentration not given here. Conditions: higher = more signal.
Test [12] is described as follows: compound effects on differentiated 3T3-L1 adipocyte viability – cell-based, 3T3-L1 adipocytes, calcein-AM fluorescence, 48 h, basal, profiling panel (AID 1163). Further: test concentration not given here. Particulars: 3T3-L1 adipocytes viability, higher = more signal.
Test [13] in a line: compound effects on hepatocellular carcinoma cell viability – HepG2, calcein-AM fluorescence, 48 h, basal, profiling panel (AID 1164). Further: test concentration not given here. Conditions: higher = more signal.
The nature of test [14]: compound effects on multiple myeloma cell viability – MM1S, calcein-AM fluorescence, 48 h, basal, profiling panel (AID 1165). Further: test concentration not given here. Conditions: higher = more signal.
Test [15] in a line: calcein-AM signal in unstimulated myeloma cells – cell-based, calcein-AM fluorescence, 48 h, PK04 Diversity Set, profiling panel (AID 1166).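 Further: cells grown under basal conditions without added stimulus; test concentration not given here.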 Conditions: RPMI8226 myeloma viability, higher = more signal.
Test [16] in a line: JC-1 mitochondrial signal, unstimulated HepG2 cells – cell-based, JC-1 fluorescence, 24 h, 100 nL compound, profiling panel (AID 1167). Further: test concentration not given here. Conditions: HepG2 mitochondrial potential, higher = more signal.
Test [17] can be described thus: JC-1 mitochondrial signal, unstimulated adipocytes – cell-based, JC-1 fluorescence, 3T3-L1 adipocytes, 24 h, 100 nL compound, profiling panel (AID 1168). Further: test concentration not given here. Conditions: JC-1 mitochondrial fluorescence, higher = more signal, called active from +8 up or from −8 down.
The nature of test [18]: JC-1 mitochondrial signal, unstimulated myeloma cells – cell-based, JC-1 fluorescence, RPMI8226, 24 h, 100 nL compound, profiling panel (AID 1169). Further: test concentration not given here. Particulars: JC-1 mitochondrial potential fluorescence, higher = more signal.
A short description of test [19]: JC-1 mitochondrial signal, unstimulated MM1S myeloma – cell-based, JC-1 fluorescence, 24 h, 100 nL compound, profiling panel (AID 1170). Further: test concentration not given here. Particulars: MM1S mitochondrial potential, higher = more signal.
The nature of test [20]: resazurin metabolic signal in A549 cells – cell-based, resazurin fluorescence, 24 h, PK04 Diversity Set, profiling panel (AID 1171). Further: test concentration not given here. Conditions: A549 viability, higher = more signal, called active from +8 up or from −8 down. For orientation: Resazurin is reduced to fluorescent resorufin, in cell work by metabolically active cells.

Calls of active or inactive are those of the source.

NADPH oxidase 2 (Homo sapiens), sequence (P04839 whole entry, looked up): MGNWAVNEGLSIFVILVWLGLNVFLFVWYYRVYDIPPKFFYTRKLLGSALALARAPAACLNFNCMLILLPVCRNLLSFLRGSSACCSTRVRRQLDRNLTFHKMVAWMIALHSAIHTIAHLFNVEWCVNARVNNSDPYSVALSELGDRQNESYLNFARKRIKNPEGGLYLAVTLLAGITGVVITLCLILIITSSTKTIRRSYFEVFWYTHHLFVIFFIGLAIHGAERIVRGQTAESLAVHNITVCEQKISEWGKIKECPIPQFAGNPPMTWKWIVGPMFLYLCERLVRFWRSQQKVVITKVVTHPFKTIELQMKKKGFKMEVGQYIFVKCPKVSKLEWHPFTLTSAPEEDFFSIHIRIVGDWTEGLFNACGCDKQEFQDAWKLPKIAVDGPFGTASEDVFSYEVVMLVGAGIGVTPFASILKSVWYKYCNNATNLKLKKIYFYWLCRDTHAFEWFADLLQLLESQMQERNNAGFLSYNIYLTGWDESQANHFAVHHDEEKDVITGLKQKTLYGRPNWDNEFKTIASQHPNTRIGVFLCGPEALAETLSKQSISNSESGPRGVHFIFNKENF

`O=C1c2ccccc2[C@](Cc2ccccc2I)(C(=O)NCCN2CCOCC2)[C@H](c2ccc(CO)cc2)N1Cc1ccccc1Cl`: the z-score in test [1] was 0.065 (inactive); in test [3], 11.7 (active); in test [4], 1.47 (inactive); in test [5], 1.01 (inactive); in test [6], 0.818 (inactive); in [7] it was -0.0261. Further, the z-score in [8] was -0.136 (inactive); in test [9] it was 0.707 (inactive); in test [10] it was 0.608; in test [11], 0.537; in test [12], 0.261; in test [13], 0.63. Also, the z-score was -1.66 in [14]; -1.88 in [15]; 1.77 in test [16]; -0.585 (inactive) in [17]; -0.273 in test [18]; 0.918 in test [19]. In test [20], the z-score is 0.928 (inactive). The molecule further had a composite z-score in test [2] of 0.559.

On to `COC(=O)[C@@]1(Cc2ccc(F)cc2)[C@H]2c3cc(C(=O)N4CCCC4)n(CCCNc4ncc(C(F)(F)F)cc4Cl)c3C[C@H]2CN1C(=O)c1ccccc1`, for which the z-score is -2.31 (inactive) in [1]; 1.58 (inactive) in test [3]; 0.852 (inactive) in [4]; 1.01 (inactive) in [5]; 0.863 (inactive) in test [6]; -0.626 in [7]. Moreover, the z-score in [8] was -0.299 (inactive); in test [9], -2.23 (inactive); in test [10], -0.307; in [11], -0.386; in test [12], -0.68; in test [13], 0.0224. The z-score was -1.48 in [14]; -1.13 in test [15]; 1.12 in test [16]; -1.8 (inactive) in test [17]; -0.501 in test [18]; -1.2 in test [19]. For the same molecule, the z-score in [20] is -0.733 (inactive). Further, the composite z-score in test [2] is 0.4.

Regarding `COc1ccc(C#Cc2ccc3c(c2)[C@]2(C(=O)N3)[C@H](C(=O)NC[C@H](O)c3ccccc3)[C@H]3C(=O)O[C@H](c4ccccc4)[C@H](c4ccccc4)N3[C@@H]2c2ccc(O)cc2)cc1`, the z-score in test [1] is 0.078 (inactive); in test [3], -0.476 (inactive); in test [4], 0.657 (inactive); in test [5], -1.03 (inactive); in test [6], 0.909 (inactive); in [7], -0.434. Besides, the z-score in test [8] is 1.25 (inactive); in test [9], 0.118 (inactive); in [10], -0.339; in test [11] it was 0.0902; in [12], -0.753; in [13], -0.0809. Besides, the z-score in test [14] is -3.27; in test [15], -4.13; in [16], -1.93; in test [17], -0.523 (inactive); in test [18], -1.11; in test [19], -1.57. Further, the z-score in [20] was -0.226 (inactive). This molecule also had a composite z-score in test [2] of -0.0984.

Turning to `CN1C(=O)C2C=CC(C(O)c3ccccc3)N(N(c3ccccc3)c3ccccc3)C2C1=O` (stereo not given), the z-score in test [1] is -0.84 (inactive); in test [3] it was 0.581 (inactive); in test [4] it was 0.693 (inactive); in test [5], -0.284 (inactive); in test [6], 0.9 (inactive); in test [7], -0.809. Also, the z-score was -1.19 (inactive) in test [8]; -0.586 (inactive) in test [9]; 0.121 in test [10]; -0.948 in test [11]; -0.669 in test [12]; -0.373 in test [13]. Also, the z-score in [14] was 0.0913; in [15] it was -0.383; in test [16], -0.885; in test [17], -0.791 (inactive); in test [18], 0.538; in [19], 0.102. Also, the z-score in [20] is -0.166 (inactive). The composite z-score in test [2] amounted to 0.267.

As to `CCC[C@@H]1C[C@@]1(CCC)[C@@H](NS(=O)(=O)c1cccc2cccnc12)c1ccc(Cl)cc1`, the z-score was -1.61 (inactive) in test [1]; 0.0126 (inactive) in test [3]; 0.765 (inactive) in [4]; -1.01 (inactive) in [5]; 1.01 (inactive) in [6]; 0.883 in test [7]. In addition, the z-score was -0.357 (inactive) in [8]; -0.382 (inactive) in test [9]; 0.127 in test [10]; 1.54 in [11]; -1.13 in test [12]; 0.112 in test [13]. For the same molecule, the z-score in [14] is 0.0781; in test [15] it was -0.99; in test [16] it was 3.46; in test [17], 0.112 (inactive); in [18] it was 0.137; in test [19] it was -0.855. Further, in [20], the z-score was -0.132 (inactive). Moreover, in [2], the composite z-score is 0.617.

As to `NC(=O)NCC#Cc1ccc2c(c1)[C@]1(C(=O)N2)[C@H](c2ccccc2OCCO)N2[C@H](c3ccccc3)[C@H](c3ccccc3)OC(=O)[C@H]2[C@@H]1C(=O)Nc1nc2ccccc2s1`, the z-score in [1] was 0.726 (inactive); in [3], 1.19 (inactive); in test [4], 1.36 (inactive); in test [5], -5.62 (inactive); in [6], 1.28 (inactive); in test [7], -0.0906. For the same molecule, the z-score in test [8] was 1.95 (inactive); in [9], 1.32 (inactive); in test [10], 0.883; in test [11] it was 0.334; in test [12], 0.226; in test [13], -0.126. Moreover, the z-score in test [14] is 0.0225; in test [15], -0.048; in test [16], -2.78; in test [17], 2.99 (inactive); in test [18] it was -0.885; in test [19], -1.73. Moreover, the z-score in test [20] was 0.659 (inactive). The molecule further registered a composite z-score in [2] of 0.0692.

On to `COCCCNC(=O)[C@@]1(C)c2ccccc2C(=O)N(C(C)C)[C@H]1c1ccc(CO)cc1`, for which the z-score was -0.794 (inactive) in test [1]; 0.877 (inactive) in test [3]; -0.057 (inactive) in test [4]; 0.386 (inactive) in test [5]; 0.743 (inactive) in [6]; -0.504 in [7]. The z-score was -0.636 (inactive) in [8]; 0.43 (inactive) in [9]; -0.249 in test [10]; -0.276 in test [11]; -0.208 in test [12]; -0.51 in test [13]. Also, the z-score in test [14] is 0.0651; in [15], 0.532; in test [16], 0.043; in test [17], 0.304 (inactive); in test [18], 0.887; in test [19] it was -0.441. Further, the z-score in test [20] was 0.601 (inactive). The molecule further gave a composite z-score in test [2] of 0.163.

With `O=C1C2C=CC(C(O)c3cccc4ccccc34)N(Nc3ccccc3F)C2C(=O)N1c1ccccc1` (stereo not given), the z-score in [1] is -0.875 (inactive); in test [3], 3.49 (inactive); in test [4], 1.34 (inactive); in test [5] it was -0.481 (inactive); in [6] it was 1.05 (inactive); in [7] it was -0.607. In addition, the z-score in test [8] was -0.26 (inactive); in [9] it was -2.65 (inactive); in [10] it was -1.21; in [11], -1.05; in test [12] it was -1.47; in [13], -0.231. Besides, the z-score in [14] is 0.121; in test [15], -0.345; in test [16] it was -1.86; in test [17], -0.794 (inactive); in [18], 0.355; in test [19], -1.68. Moreover, the z-score in test [20] was -0.232 (inactive). In addition, the composite z-score in test [2] was determined as 0.419.

On to `COC(=O)[C@@]1(Cc2ccc(F)cc2)[C@H]2c3cc(C(=O)N4CCCC4)n(Cc4ccc(S(C)(=O)=O)cc4)c3C[C@H]2CN1C(=O)c1ccccc1`, for which the z-score was -1.75 (inactive) in test [1]; 2.29 (inactive) in test [3]; 0.675 (inactive) in test [4]; 0.775 (inactive) in test [5]; 0.643 (inactive) in test [6]; -0.339 in test [7]. Moreover, the z-score in [8] is 0.949 (inactive); in [9] it was -0.138 (inactive); in [10], -0.744; in test [11], 0.0676; in test [12], 0.582; in test [13] it was -0.035. The z-score in test [14] is -1.23; in test [15], -1.35; in [16], 2.11; in [17], -1.3 (inactive); in [18] it was 0.611; in test [19] it was -0.583. Also, in [20], the z-score is 0.039 (inactive). This molecule also registered a composite z-score in test [2] of 1.24.
